By residual activity is commonly meant the signal under treatment as a percentage of the control signal.

The target of experiment [1] is T1, Serine/threonine-protein kinase TBK1 (Homo sapiens) (UniProt Q9UHD2).
T1 sequence (whole entry): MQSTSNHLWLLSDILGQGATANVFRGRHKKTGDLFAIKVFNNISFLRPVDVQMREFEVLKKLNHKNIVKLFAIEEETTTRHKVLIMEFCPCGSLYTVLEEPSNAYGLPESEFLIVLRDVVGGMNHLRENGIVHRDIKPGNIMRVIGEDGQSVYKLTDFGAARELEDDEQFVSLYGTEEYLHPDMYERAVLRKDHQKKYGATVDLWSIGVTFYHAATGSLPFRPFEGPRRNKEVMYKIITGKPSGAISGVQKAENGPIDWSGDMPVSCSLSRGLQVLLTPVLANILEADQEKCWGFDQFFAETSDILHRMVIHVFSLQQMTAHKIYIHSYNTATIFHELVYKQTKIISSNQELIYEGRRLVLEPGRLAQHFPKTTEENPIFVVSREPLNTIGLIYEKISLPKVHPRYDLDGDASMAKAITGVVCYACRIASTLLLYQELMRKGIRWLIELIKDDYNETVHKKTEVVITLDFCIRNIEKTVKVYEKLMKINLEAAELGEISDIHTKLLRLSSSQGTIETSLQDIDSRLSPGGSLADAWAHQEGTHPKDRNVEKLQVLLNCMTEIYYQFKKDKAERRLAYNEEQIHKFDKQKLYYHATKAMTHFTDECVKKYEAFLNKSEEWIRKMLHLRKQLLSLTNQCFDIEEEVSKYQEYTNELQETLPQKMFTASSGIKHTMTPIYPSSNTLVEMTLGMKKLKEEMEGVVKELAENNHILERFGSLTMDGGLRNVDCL
As to conditions: at 10 µM.

Experiment [2] concerns the target T2, TGF-beta receptor type-1 (Homo sapiens) (UniProt P36897).
T2 sequence (whole entry): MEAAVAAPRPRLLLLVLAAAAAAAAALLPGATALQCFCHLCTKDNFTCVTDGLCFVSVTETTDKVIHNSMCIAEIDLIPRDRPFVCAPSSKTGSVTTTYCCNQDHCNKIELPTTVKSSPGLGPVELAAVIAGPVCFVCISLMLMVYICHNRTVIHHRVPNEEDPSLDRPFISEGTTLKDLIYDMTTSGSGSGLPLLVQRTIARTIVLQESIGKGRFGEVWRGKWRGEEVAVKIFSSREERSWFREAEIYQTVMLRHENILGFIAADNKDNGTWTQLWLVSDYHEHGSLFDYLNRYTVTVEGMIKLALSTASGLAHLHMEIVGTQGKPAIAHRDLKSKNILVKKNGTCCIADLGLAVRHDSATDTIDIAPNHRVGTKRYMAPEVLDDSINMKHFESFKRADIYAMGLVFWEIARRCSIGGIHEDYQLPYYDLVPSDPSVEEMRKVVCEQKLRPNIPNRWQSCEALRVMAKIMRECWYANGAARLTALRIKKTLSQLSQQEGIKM
To be noted: at 1 µM.

In experiment [3] the target is T2, TGF-beta receptor type-1 (Homo sapiens). To be noted: at 10 µM.
For experiment [4], the target named is Insulin-like growth factor 1 receptor (Homo sapiens) (UniProt P08069). As to conditions: at 1 µM.
Experiment [5] shares this target. As to conditions: at 10 µM.
Experiment [6] has as its target T3, Inhibitor of nuclear factor kappa-B kinase subunit alpha (Homo sapiens) (UniProt O15111).
T3 sequence (whole entry): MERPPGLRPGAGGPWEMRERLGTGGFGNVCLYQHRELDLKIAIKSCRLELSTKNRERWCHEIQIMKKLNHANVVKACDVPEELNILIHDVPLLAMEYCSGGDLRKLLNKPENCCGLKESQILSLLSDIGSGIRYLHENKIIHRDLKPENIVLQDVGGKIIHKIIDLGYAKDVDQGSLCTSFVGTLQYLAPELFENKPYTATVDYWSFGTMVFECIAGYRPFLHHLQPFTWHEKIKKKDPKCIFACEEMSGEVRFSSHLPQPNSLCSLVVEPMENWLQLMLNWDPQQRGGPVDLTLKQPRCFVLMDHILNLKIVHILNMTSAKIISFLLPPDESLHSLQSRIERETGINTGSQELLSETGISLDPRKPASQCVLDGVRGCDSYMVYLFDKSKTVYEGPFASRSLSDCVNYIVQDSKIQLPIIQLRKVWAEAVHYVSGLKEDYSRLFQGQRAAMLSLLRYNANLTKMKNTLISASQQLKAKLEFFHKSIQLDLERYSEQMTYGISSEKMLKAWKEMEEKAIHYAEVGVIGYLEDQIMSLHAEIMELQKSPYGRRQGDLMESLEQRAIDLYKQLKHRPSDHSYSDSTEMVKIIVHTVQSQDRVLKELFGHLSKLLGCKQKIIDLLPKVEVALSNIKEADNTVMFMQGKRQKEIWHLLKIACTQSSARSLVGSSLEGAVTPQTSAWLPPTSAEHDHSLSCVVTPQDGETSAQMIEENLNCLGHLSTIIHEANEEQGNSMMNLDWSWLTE
To be noted: at 1 µM.

In experiment [7] the target is T3, Inhibitor of nuclear factor kappa-B kinase subunit alpha (Homo sapiens). To be noted: at 10 µM.
The target of experiment [8] is T4, Inhibitor of nuclear factor kappa-B kinase subunit beta (Homo sapiens) (UniProt O14920).
T4 sequence (whole entry): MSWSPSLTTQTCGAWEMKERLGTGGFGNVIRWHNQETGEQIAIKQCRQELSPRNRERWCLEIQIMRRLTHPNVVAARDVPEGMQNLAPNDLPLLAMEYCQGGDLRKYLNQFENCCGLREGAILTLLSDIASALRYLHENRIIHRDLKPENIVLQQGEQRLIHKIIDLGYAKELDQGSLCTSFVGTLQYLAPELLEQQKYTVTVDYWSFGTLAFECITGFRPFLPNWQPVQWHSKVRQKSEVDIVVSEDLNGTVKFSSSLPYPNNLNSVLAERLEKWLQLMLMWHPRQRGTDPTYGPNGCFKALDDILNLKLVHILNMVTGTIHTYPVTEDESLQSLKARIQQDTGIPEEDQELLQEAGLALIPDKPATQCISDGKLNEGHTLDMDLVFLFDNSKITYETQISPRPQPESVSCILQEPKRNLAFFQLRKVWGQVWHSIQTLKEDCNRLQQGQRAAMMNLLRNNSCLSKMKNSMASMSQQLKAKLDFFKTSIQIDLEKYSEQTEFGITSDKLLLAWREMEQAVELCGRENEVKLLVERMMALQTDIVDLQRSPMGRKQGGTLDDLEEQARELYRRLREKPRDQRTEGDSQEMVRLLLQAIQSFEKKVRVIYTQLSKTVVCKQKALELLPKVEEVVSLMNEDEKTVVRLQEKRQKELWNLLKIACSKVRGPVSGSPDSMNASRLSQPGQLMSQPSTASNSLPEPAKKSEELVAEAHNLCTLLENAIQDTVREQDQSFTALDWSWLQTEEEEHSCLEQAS
To be noted: at 1 µM.

In experiment [9] the target is T4, Inhibitor of nuclear factor kappa-B kinase subunit beta (Homo sapiens). As to conditions: at 10 µM.
Experiment [10] deals with Insulin receptor (Homo sapiens) (UniProt P06213). As to conditions: at 1 µM.

The structures appear in SMILES notation.

Sequence of Insulin-like growth factor 1 receptor (Homo sapiens) (P08069 31-736 limits assumed): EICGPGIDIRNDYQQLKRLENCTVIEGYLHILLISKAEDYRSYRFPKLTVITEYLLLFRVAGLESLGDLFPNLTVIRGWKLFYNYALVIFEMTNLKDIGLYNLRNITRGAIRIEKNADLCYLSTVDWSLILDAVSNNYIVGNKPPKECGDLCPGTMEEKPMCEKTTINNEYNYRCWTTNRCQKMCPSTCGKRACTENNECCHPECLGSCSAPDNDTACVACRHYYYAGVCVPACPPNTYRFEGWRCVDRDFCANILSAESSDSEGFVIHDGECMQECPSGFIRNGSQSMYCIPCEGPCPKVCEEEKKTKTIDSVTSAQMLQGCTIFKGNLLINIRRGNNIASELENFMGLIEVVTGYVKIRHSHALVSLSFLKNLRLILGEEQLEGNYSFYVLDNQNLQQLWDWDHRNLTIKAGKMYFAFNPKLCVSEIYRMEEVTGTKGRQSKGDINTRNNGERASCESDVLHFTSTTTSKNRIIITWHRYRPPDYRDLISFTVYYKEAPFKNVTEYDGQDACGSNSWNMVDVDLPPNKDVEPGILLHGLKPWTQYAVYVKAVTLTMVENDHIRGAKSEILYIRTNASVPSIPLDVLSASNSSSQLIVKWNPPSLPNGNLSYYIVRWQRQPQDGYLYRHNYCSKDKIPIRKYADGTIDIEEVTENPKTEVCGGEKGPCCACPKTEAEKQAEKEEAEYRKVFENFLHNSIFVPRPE
Sequence of Insulin-like growth factor 1 receptor (Homo sapiens) (P08069 741-1367 limits assumed): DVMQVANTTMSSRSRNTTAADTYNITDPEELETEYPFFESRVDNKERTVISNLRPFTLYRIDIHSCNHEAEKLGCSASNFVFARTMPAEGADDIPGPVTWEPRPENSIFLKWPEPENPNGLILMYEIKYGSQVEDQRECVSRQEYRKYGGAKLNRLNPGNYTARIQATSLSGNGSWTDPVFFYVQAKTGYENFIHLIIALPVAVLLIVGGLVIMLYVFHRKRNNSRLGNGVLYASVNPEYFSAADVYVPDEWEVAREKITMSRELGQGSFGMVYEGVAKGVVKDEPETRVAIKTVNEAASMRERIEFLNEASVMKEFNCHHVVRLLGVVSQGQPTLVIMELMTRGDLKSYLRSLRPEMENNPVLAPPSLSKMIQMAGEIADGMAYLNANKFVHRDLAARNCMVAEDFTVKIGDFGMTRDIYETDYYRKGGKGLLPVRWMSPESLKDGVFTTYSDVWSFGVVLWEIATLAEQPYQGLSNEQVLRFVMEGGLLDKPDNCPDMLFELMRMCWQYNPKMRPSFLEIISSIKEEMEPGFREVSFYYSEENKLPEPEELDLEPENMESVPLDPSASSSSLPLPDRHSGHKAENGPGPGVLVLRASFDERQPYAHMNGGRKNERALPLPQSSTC
Sequence of Insulin receptor (Homo sapiens) (P06213 28-758 limits assumed): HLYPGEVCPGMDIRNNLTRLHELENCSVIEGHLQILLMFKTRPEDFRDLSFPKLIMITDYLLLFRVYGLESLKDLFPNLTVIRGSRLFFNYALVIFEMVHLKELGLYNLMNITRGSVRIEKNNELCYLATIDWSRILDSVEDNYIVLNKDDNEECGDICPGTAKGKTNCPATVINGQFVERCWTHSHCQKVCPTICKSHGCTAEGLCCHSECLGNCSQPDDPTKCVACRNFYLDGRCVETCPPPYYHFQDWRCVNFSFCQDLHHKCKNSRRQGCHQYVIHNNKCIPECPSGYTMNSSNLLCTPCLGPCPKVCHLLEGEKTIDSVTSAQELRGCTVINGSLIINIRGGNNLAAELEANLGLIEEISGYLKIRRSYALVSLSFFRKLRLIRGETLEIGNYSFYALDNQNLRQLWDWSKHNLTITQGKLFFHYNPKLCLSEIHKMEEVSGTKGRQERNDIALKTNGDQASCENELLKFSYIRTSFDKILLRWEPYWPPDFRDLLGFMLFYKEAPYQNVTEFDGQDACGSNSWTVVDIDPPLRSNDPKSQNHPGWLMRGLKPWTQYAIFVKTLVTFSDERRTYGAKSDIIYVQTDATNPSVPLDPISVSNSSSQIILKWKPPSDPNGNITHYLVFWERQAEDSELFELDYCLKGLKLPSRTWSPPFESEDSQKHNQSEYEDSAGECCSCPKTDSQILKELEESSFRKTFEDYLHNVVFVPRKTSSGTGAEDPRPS
Sequence of Insulin receptor (Homo sapiens) (P06213 763-1382 limits assumed): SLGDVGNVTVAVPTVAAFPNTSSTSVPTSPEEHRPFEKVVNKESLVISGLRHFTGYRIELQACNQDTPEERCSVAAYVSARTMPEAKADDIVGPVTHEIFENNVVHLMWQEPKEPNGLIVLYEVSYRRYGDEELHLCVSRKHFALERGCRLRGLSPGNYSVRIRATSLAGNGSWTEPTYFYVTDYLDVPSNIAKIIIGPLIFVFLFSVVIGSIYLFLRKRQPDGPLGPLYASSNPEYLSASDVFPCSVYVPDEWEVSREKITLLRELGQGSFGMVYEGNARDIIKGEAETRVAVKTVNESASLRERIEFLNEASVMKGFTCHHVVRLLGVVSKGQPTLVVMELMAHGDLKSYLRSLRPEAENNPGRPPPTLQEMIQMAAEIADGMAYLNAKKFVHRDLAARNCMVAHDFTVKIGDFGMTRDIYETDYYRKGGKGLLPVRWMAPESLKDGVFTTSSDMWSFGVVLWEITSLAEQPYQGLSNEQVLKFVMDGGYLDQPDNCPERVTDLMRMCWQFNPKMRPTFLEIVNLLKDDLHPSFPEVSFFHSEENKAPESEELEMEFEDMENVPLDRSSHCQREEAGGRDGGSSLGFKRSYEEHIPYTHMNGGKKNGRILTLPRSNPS

`COc1ccc(S(=O)(=O)N(CCO)c2ccccc2CN(C)C/C=C/c2ccc(Cl)cc2)cc1`: the residual activity in experiment [1] came to 56%; in experiment [2] it was 97%; in [3], 92%; in [4], 94%; in experiment [5] it was 93%; in experiment [6], 117%. Further, the residual activity in experiment [7] was 108%; in experiment [8] it was 115%; in experiment [9], 110%; in experiment [10] it was 91%.

For the origin of these results see ChEMBL document CHEMBL2218924, “A broad activity screen in support of a chemogenomic map for kinase signalling research and drug discovery” (Biochem J, 2013).
